# PubChem BioAssay AID652189 (Johns Hopkins Ion Channel Center, 2013)
# Hit rate of the full screen: of about 2,300 compounds, about 900 (39%) were called active.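 The calls were made as follows: active = mean duplicate percent inhibition, scaled so buffer wells are 0 and the reference blocker 100, over three buffer SD above buffer mean; inactive = the rest.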 The list is a sample of the results.
# Target: Anoctamin-1 (Mus musculus) (UniProt Q8BHY3)
# Experiment: TMEM16A chloride channel inhibitors, confirmation, cell-based, re-confirmation (AID 652189)
# Settings: HEK293 TMEM16A/YFP-H148Q, iodide quench fluorescence, at 10 µM, ionomycin added to raise cell calcium; active compounds read high
# Chain of Anoctamin-1 (Mus musculus) (Q8BHY3 whole entry, looked up): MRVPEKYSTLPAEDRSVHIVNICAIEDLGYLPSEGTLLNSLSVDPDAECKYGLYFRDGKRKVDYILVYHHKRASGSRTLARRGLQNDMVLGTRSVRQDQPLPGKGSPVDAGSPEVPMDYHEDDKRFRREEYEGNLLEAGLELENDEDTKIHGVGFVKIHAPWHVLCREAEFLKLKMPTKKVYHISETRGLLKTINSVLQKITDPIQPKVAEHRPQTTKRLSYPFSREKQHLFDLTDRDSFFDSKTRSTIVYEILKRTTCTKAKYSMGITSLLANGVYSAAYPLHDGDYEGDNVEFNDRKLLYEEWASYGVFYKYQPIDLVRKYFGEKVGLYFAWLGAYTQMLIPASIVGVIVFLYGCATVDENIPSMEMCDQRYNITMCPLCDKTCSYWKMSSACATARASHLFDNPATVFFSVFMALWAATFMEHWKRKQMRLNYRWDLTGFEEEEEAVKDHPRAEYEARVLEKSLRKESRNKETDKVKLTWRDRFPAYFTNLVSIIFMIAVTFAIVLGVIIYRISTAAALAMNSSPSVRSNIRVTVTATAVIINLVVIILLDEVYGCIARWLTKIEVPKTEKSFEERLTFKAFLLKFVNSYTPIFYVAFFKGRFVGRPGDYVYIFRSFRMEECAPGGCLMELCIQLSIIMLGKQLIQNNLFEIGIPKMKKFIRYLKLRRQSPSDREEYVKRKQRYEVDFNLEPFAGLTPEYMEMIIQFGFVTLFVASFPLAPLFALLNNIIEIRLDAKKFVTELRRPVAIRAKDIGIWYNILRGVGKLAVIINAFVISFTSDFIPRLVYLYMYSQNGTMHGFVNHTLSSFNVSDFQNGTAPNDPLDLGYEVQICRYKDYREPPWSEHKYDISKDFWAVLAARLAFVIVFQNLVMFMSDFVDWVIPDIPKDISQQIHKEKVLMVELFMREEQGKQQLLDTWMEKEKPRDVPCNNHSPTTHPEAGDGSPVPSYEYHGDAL
row,SMILES,inhibition
1,CCN(CC)C(=O)c1ccc(NC(=O)c2cc(-n3cnnc3)ccc2Cl)cc1,inactive
2,CCCCCn1c(=O)c(C(=O)NCc2ccccn2)c(O)c2ccccc21,23% (active)
3,CCOc1cccc(=NC2CCCCC2)c2c(C)[nH]c(C)c12,inactive
